The source of these data is the supplement of paper PMC11417369.

± gives the standard deviation of the averaged measurements. Over roughly 25,000 sequences, “ln(normalized median fluorescence intensity)” has its median near 8.6; the highest 2% begin near 10. The entries come from a sample that favours the highest values as a whole.

This assay relates to PfAP2-EXP AP2 domain (GST-tagged). The assay is described as follows: gcPBM binding intensity (ln(normalized median fluorescence intensity)); higher = stronger DNA binding. A digest of the protocol: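 An Agilent 4 × 180k array of primer-extended double-stranded 36-bp intergenic genomic probes, with negative controls, was incubated for 1 h with GST-tagged P. falciparum DNA-binding domains expressed in E. coli. Alexa488 anti-GST antibody detected bound protein, scanned at 488 nm. Binding intensity is the highest Masliner-normalised natural-log median intensity across replicate spots of either probe orientation.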
With “CCATTCAAATTTCGCACACACATACAAAAAAAAAAA [CACACA_site3093]”, the “gcPBM binding intensity (ln)” value was 8.59 ± 0.42.
The figure for “CACAAAAATAGACACACACACATATAAATAAATATA [CACACA_site6598]” is 8.62 ± 0.47.
For “TATTACATTATATAAACATGCAAAACTATATATTAT [TGCATGCA_site601]”, the “gcPBM binding intensity (ln)” value was determined as 8.63 ± 0.45.
With “AATGAACAGACGAGCACACACACACCCATATATATA [CACACA_site1018]” the figure was 8.85 ± 0.35; with “TTATTTTCCCTTTGTGCATGCAGTTTACTTTTTGTG [TGCATGCA_site993]”, 10.4 ± 0.64.
The figure for “AACATTATAGGACACACACACACATATATATATATA [CACACA_site4721]” is 10.3 ± 0.13; for “AGGGGAAATAAAATATAAATTATCATATATATATAT [XGTACX_negctrl_site366]” it is 9.94 ± 0.21; for “TTTTTTAAAAATATTATCATCGTAACAAGAAATCGA [CACACA_negctrl_site1111]” it is 8.45 ± 0.4.
The figure for “AAATTAATATATAAAAGTACCCATATATTTAATATA [XGTACX_site3551]” is 8.21 ± 0.39.
As to “TCAAAAATGAGTTACACACACACATATATATATATA [CACACA_site2229]”, the “gcPBM binding intensity (ln)” value came to 10.2 ± 0.47.
With “TTTTCCAGTAAATATTTTTTTATAATATTTATATAT [CACACA_negctrl_site387]” the figure was 8.3 ± 0.4.
With “TTCTAGAAAACTGATCGTACAAATAAATATAGACAC [XGTACX_site2808]” the figure was 8.88 ± 0.28; with “TATATACTCAAACACACACACACATACACAGACATA [CACACA_site5025]”, 8.77 ± 0.57.
With “TAAATAAATACATACACACACATACATATATATATA [CACACA_site3129]” the figure was 9.86 ± 0.26.
Consider “ATTATGTTAATAATATGTACATATATCTACATATAT [XGTACX_site7978]”, for which the “gcPBM binding intensity (ln)” value stood at 8.37 ± 0.33.
The figure for “ATCTCTTATATATTCACACACATATATATAATTATA [CACACA_site1502]” is 8.85 ± 0.42; for “TTTTAAATATGCCATACACACTACTATATAATAAAT [CACACA_site5119]” it is 8.58 ± 0.34.
The figure for “AGTGTGCTCAGCTTAGCACAAATTGGAATACCATGT [CACACA_negctrl_site367]” is 8.63 ± 0.4; for “ACATATAATATAAATTGTACATATAAATATATTATT [XGTACX_site4268]” it is 8.38 ± 0.32.
As to “ATAAAAAAATATAAATGTACATATATATATATATAT [XGTACX_site5620]”, the “gcPBM binding intensity (ln)” value is 10.2 ± 0.2.
Take “AATTTATATGTTTTGTGTACACAATTTATTAAATTA [XGTACX_site6448]”: the “gcPBM binding intensity (ln)” value turned out to be 9.03 ± 0.29.
As to “TATTCCTAATTTAAAAGTACATATATATATATATAT [XGTACX_site3008]”, the “gcPBM binding intensity (ln)” value was found to be 10.2 ± 0.54.
With “AAATATTTTTTAATTGTTCACTTGGTGGATCATTAA [CACACA_negctrl_site922]” the figure was 8.28 ± 0.28.
The figure for “TTTTGTGATCTTACCACCTTTCATAATATTAATAAA [GTGCAC_negctrl_site360]” is 8.61 ± 0.31; for “AATATAAAATCAAGAAATTAAAAAAAAACAGAAAAC [CACACA_negctrl_site1004]” it is 8.93 ± 0.49.
For the sequence “TATATATATATATATAGTACATATTTATATATGAAA [XGTACX_site8488]”, the “gcPBM binding intensity (ln)” value came out at 10.1 ± 0.36.
The figure for “TTGTATTTTTAAATGACACACACATATATATATATA [CACACA_site8481]” is 10.1 ± 0.38; for “ATATATATATATATGTGTACATATAAGATAGAAGAA [XGTACX_site3198]” it is 10.2 ± 0.35; for “GATTCTTCACCGTACTCACACATATATATATATATA [CACACA_site5665]” it is 10.2 ± 0.52.
The figure for “ATATATATATATAATAGTACATATATTTTGAAAGAT [XGTACX_site5800]” is 9.75 ± 0.27; for “ATTATATTATTTTAAAGTACACACATATATTAATAT [XGTACX_site4769]” it is 8.63 ± 0.24; for “AAGAAAAAAAAAAAAACACACATATATATATATATA [CACACA_site2027]” it is 10.2 ± 0.13.
With “ATAATATATAATATAGTGCATTATTTATTAATTAAT [GTGCAC_site9852]” the figure was 8.56 ± 0.085; with “TTTTTTTTTTTTTACACACCCAAATCACATACATAT [CACACA_site6089]”, 8.59 ± 0.44; with “AAAAATATTATAAGCACACATATATATATATATATA [CACACA_site2458]”, 10.3 ± 0.28.
Take “TAATATTTTTTGTGTACACATATATATATATATATA [CACACA_site5504]”: the “gcPBM binding intensity (ln)” value came out at 10.2 ± 0.53.
With “ATAAATAAATAAGTACATATATATATGTATATATAT [TGCATGCA_negctrl_site223]” the figure was 8.775 ± 0.021; with “AGTATACAGATATATACACACATATATATATATATA [CACACA_site4323]”, 10 ± 0.41; with “TAAATATATATATACACACACATACACAAAAAAAAA [CACACA_site3580]”, 8.73 ± 0.42.
The figure for “AATACATATAATACAACACACAAGTAATATAAACCT [CACACA_site3597]” is 8.87 ± 0.53.
As to “AAGTATAACCTTTATAATAATGACATGACCGATTTT [CACACA_negctrl_site395]”, the “gcPBM binding intensity (ln)” value turned out to be 8.26 ± 0.34.
With “TACGTTCTGATATATACACACCTGGTATTAATTATG [CACACA_site7113]” the figure was 8.93 ± 0.46.
In the case of “ATTTAAAAAATATATTGTACATATTTTATTATGTTT [XGTACX_site2984]”, the “gcPBM binding intensity (ln)” value was determined as 8.29 ± 0.35.
As for “TTTATTATATTTTTTTGTACATATTGATGTATATAA [XGTACX_site6527]”, the “gcPBM binding intensity (ln)” value came to 8.59 ± 0.28.
On to “ATATATATATATATATATATAATTTTTTTTGTTTTT [TGCATGCA_negctrl_site453]”, for which the “gcPBM binding intensity (ln)” value is 10.3 ± 0.3.
“GTATAATAAATGATAGCACACATATGTACTTATATA [CACACA_site8188]”: the “gcPBM binding intensity (ln)” value was 8.57 ± 0.25.
With “ATAAATATTGGGTGCACACACATAATATATATATAT [CACACA_site2272]” the figure was 10.1 ± 0.21.
